# Assay results reported in PubChem BioAssay.
# Active and inactive are the calls of the source.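 The calls were made as follows, unless noted: active = mean z-score across replicates of 1.96 or higher in either the MELAS or the Rieske mutant cell line; inactive = the rest.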 Where a SMILES comes first, the peptide text is derived from it. Bridges are numbered along the chain shown (N, C = ends). [ ]: non-standard residue; d: D form. The star is where a group is joined. Heptanoyl(5-Me) = CCC(C)CCCC(=O)*; Dab = NCC[C@H](N)C(=O)O
# Key:
# [1] = MELAS cybrid and Rieske KO viability enhancers – cell-based, MELAS cybrids, Rieske KO mouse fibroblasts, CellTiter-Glo, primary screen (AID 1508586); conditions: low glucose;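 also: z relative to plate mean and SD of compound and empty wells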
# [2] = blockers of cellular phospholipid synthesis – cell-based, LOPAC library, screen 4, primary screen (AID 1347384; call rule not given here); conditions: animal cells, phospholipid biosynthesis inhibition screen; at 10 µM
# [3] = galactose survival enhancers in mitochondrial complex I cybrids – cell-based, galactose medium, ATP luminescence, primary screen (AID 1645843;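 active = z-score of at least 1.8 in each of two replicates, scored against plate mean and spread of sample wells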;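 also: positive z means more ATP and so rescue of galactose-driven cybrid death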); conditions: complex I mutant cybrid cells, 72 h, stronger effect = higher value
# [4] = biological target: NAD(+) hydrolase SARM1 (Homo sapiens) (UniProt Q6SZW1); experiment: blocking NAD cleavage by SARM1 SAM-TIR – cell lysate, NAD-Glo luminescence (AID 1508614;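 active = compound whose remaining NAD level is above about 45 nM, limit read from the data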;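 also: higher remaining NAD means stronger inhibition of SARM1 NADase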); conditions: SAM-TIR HEK293T lysate NADase, at 1 µM, stronger effect = higher value
# [5] = biological target: Mitogen-activated protein kinase 7 (Homo sapiens) (UniProt Q13164); experiment: Gal4-ERK5 driven luciferase induction – cell-based, HTS, primary screen (AID 1508626;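 active = luciferase signal above three times the same-plate solvent-only control wells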;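 also: luciferase driven by Gal4-ERK5 fusion binding five Gal4 sites before minimal TATA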); conditions: HeLa Gal4-ERK5 transactivation, 18 h, at 5 µM, stronger effect = higher value
# [6] = tested on: Hepatitis C virus NS3 helicase; experiment: blockers of NS3h binding to ssDNA – biochemical, fluorescence polarization, LOPAC1280 library, primary screen (AID 687035; in the data active = inhibition above about 37%); conditions: Purified HCV NS3 helicase, Cy5-dT15 ssDNA binding fluorescence polarization; stronger effect = higher value; concentration not given here
# [7] = compounds altering Cy5-DNA-NS3h complex signal – biochemical, LOPAC1280, artefact control for HCV NS3 helicase inhibitor project (AID 687037; call rule not given here); conditions: Cy5-DNA-NS3h complex fluorescence interference counterscreen
# [8] = compounds altering circadian rhythm period length – cell-based, LOPAC library, luminescence reporter (AID 2774; call rule not given here;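 also: values are relative to mean of DMSO wells on each plate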); conditions: circadian reporter cells, at 7 µM, actives lie on both sides
# [9] = MELAS cybrid survival, CellTiter-Glo 48 h, stronger effect = higher value
# [10] = Rieske KO mouse fibroblast survival, CellTiter-Glo 72 h
# NAD(+) hydrolase SARM1 (Homo sapiens), sequence (Q6SZW1 whole entry, looked up, the tested form may be a part): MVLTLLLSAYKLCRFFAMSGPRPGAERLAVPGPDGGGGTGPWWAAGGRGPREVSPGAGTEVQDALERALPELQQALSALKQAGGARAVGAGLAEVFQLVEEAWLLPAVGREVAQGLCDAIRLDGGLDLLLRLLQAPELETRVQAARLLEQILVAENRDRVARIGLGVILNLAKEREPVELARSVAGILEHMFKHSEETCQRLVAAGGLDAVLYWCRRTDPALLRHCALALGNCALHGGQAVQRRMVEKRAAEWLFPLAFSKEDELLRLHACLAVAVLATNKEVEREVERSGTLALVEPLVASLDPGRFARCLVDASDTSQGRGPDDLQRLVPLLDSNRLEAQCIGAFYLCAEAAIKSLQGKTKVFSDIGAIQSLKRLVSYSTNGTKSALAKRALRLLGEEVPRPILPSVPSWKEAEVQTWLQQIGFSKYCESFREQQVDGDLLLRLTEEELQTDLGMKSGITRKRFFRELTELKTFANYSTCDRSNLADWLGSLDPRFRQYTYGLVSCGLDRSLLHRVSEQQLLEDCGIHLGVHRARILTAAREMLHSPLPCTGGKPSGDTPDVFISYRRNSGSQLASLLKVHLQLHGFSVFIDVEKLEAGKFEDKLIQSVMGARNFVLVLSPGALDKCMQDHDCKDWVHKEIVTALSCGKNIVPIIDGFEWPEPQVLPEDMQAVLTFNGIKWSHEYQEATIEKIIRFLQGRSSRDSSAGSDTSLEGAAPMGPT
# Mitogen-activated protein kinase 7 (Homo sapiens), sequence (Q13164 whole entry, looked up, the tested form may be a part): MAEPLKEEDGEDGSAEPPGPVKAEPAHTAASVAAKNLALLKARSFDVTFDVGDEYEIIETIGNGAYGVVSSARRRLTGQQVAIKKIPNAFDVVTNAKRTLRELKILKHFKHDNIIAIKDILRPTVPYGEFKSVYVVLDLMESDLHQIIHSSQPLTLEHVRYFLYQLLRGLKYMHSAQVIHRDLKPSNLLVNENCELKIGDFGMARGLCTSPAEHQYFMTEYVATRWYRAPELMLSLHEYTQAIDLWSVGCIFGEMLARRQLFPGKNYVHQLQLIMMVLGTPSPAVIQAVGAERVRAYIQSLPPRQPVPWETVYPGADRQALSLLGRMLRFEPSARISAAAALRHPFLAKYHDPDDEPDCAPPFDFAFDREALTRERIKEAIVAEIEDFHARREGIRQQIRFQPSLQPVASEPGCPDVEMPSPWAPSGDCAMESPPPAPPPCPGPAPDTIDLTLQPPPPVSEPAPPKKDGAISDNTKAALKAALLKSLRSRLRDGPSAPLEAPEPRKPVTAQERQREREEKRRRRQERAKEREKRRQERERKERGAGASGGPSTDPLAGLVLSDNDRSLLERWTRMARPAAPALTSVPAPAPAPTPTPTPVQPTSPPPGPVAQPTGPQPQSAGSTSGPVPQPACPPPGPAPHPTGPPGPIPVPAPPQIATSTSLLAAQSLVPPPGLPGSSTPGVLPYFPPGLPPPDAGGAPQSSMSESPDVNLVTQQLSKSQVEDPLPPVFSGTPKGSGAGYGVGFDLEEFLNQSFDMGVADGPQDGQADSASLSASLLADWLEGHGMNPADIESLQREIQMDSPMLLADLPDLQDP
smiles,measurement,setting,value
C=Cc1c(C)c2cc3nc(cc4[nH]c(cc5nc(cc1[nH]2)C(C)=C5CCC(=O)O)c(CCC(=O)OC)c4C)[C@@]1(C)C3=CC=C(C(=O)OC)C1C(=O)OC (some centres not stated),z-score,[1]; [9],1.85 (inactive)
same,z-score,[1]; [10],1.33
C=CC1=C(C)c2cc3[nH]c(cc4nc(cc5[nH]c(cc1n2)c(C)c5CCC(=O)O)C(CCC(=O)O)=C4C)c(C)c3C=C,outcome,[2],inactive
COc1cccc2c1C(=O)c1c(O)c3c(c(O)c1C2=O)C[C@@](O)(C(=O)CO)C[C@@H]3O[C@@H]1C[C@H](N)[C@@H](O)[C@H](C)O1,z-score,[1]; [9],6.67 (active)
same,z-score,[1]; [10],-1.72
CCOC(=O)N1CCC(N2CCc3c(cc(-c4cccc(OC)c4OC)c(=O)n3CC3CC3)C2)CC1,z-score,[1]; [9],-0.362 (inactive)
same,z-score,[1]; [10],-0.0606
same,z-score,[3],-0.36 (inactive)
CCOc1ccccc1O[C@@H](c1ccccc1)[C@H]1CNCCO1,z-score,[1]; [9],-0.0519 (inactive)
same,z-score,[1]; [10],-0.0896
CCC(C)CCCC(=O)N[C@@H](CCN)C(=O)N[C@H](C(=O)N[C@@H](CCN)C(=O)N[C@H]1CCNC(=O)[C@H]([C@@H](C)O)NC(=O)[C@H](CCN)NC(=O)[C@H](CCN)NC(=O)[C@H](CC(C)C)NC(=O)[C@@H](CC(C)C)NC(=O)[C@H](CCN)NC1=O)[C@@H](C)O (stereo partly drawn) ({Heptanoyl(5-Me)}-[Dab]T[Dab][Dab][Dab][dL]L[Dab][Dab]T; lactam 4-C),z-score,[1]; [9],-0.0594 (inactive)
same,z-score,[1]; [10],0.188
CC(C)CC(NP(=O)(O)OC1OC(C)C(O)C(O)C1O)C(=O)NC(Cc1c[nH]c2ccccc12)C(=O)O (configuration not stated),z-score,[1]; [9],-0.408 (inactive)
same,z-score,[1]; [10],0.685
C/C=C/C1=C(C(=O)O)N2C(=O)[C@@H](NC(=O)[C@H](N)c3ccc(O)cc3)[C@H]2SC1,z-score,[1]; [9],-0.679 (inactive)
same,z-score,[1]; [10],-1.17
same,remaining NAD,[4],10 nM (inactive)
same,luciferase signal,[5],48 AU (inactive)
CO/N=C(\C(=O)N[C@@H]1C(=O)N2C(C(=O)OC(C)OC(C)=O)=C(COC(N)=O)CS[C@H]12)c1ccco1 (some centres not stated),z-score,[1]; [9],0.525 (inactive)
same,z-score,[1]; [10],0.0681
same,remaining NAD,[4],10 nM (inactive)
Nc1nc(CC(=O)Nc2ccc(CCNC[C@H](O)c3ccccc3)cc2)cs1,z-score,[1]; [9],0.235 (inactive)
same,z-score,[1]; [10],0.0504
Cc1cc(=O)c(C(=O)N[C@@H](C(=O)N[C@@H]2C(=O)N3C(C(=O)O)=C(CSc4nnnn4C)CS[C@H]23)c2ccc(O)cc2)c[nH]1,z-score,[1]; [9],0.177 (inactive)
same,z-score,[1]; [10],-0.0348
same,remaining NAD,[4],10 nM (inactive)
O=C(/C=C/c1ccc(O)cc1)CC(=O)/C=C/c1ccc(O)cc1,outcome,[2],inactive
CN1C[C@H](C(=O)N[C@]2(C)O[C@@]3(O)[C@@H]4CCCN4C(=O)[C@H](Cc4ccccc4)N3C2=O)CC2c3cccc4[nH]cc(c34)C[C@H]21 (mixture of isomers),z-score,[1]; [9],0.0487 (inactive)
same,z-score,[1]; [10],0.764
COc1cc(Br)c(C[N+]2(CCOCCC3CC[C@H]4C[C@@H]3C4(C)C)CCOCC2)cc1OC (some centres not stated),z-score,[1]; [9],-1.55 (inactive)
same,z-score,[1]; [10],0.547
N[C@@H]1CCCCN(c2c(F)cc3c(=O)c(C(=O)O)cn(C4CC4)c3c2Cl)C1,z-score,[1]; [9],0.702 (inactive)
same,z-score,[1]; [10],-0.618
CC=C(C)C(=O)O[C@H]1[C@H](OC(C)=O)C2(CO)C(CC1(C)C)C1=CCC3C4(C)CCC(OC5O[C@H](C(=O)O)[C@@H](O[C@@H]6O[C@H](CO)[C@@H](O)[C@H](O)[C@H]6O)[C@H](O)[C@H]5O[C@@H]5O[C@H](CO)C(O)[C@H](O)[C@H]5O)[C@](C)(CO)C4CCC3(C)[C@]1(C)C[C@H]2O (some centres not stated),z-score,[1]; [9],0.702
same,z-score,[1]; [10],2.95
CC[C@H]1OC(=O)C[C@@H](O)[C@H](C)[C@@H](O[C@@H]2O[C@H](C)[C@@H](O[C@H]3CC(C)(O)[C@@H](O)[C@H](C)O3)[C@H](N(C)C)[C@H]2O)[C@@H](CC=O)C[C@@H](C)C(=O)/C=C/C(C)=C/[C@@H]1CO[C@@H]1O[C@H](C)[C@@H](O)[C@@H](OC)[C@H]1OC (some centres not stated),z-score,[1]; [9],0.259 (inactive)
same,z-score,[1]; [10],-0.21
CNCC[C@@H](Oc1cccc2ccccc12)c1cccs1,z-score,[1]; [9],-0.177 (inactive)
same,z-score,[1]; [10],0.977
C[C@H](CSC(=O)c1ccccc1)C(=O)N1C[C@@H](Sc2ccccc2)CC1C(=O)O (some centres not stated),outcome,[2],inactive
COc1ccc(C[C@@H]2c3cc(OC)c(OC)cc3CC[N@+]2(C)CCC(=O)OCCCCCOC(=O)CC[N@@+]2(C)CCc3cc(OC)c(OC)cc3[C@H]2Cc2ccc(OC)c(OC)c2)cc1OC,z-score,[1]; [9],-1.09 (inactive)
same,z-score,[1]; [10],-0.143
CCOC([O-])=Nc1c[n+](N2CCOCC2)no1,inhibition,[6],-3% (inactive)
same,fluorescence ratio (interference),[7],1 (inactive)
same,outcome,[2],inactive
CN(C)C(=O)N=NC(=O)N(C)C,inhibition,[6],-4% (inactive)
same,fluorescence ratio (interference),[7],1 (inactive)
same,outcome,[2],inactive
Cc1ncsc1CCn1nc(C(=O)NC2CC2)c2c1CCN(C(=O)C1Cc3ccccc3O1)C2 (configuration not stated),z-score,[1]; [9],-0.25
same,z-score,[1]; [10],4.81
same,z-score,[3],-0.18 (inactive)
Nc1ncnc2c1ncn2[C@@H]1O[C@H](COP(=O)(O)CP(=O)(O)OP(=O)(O)O)[C@H](O)C1O (some centres not stated),outcome,[2],inactive
Nc1nc(NC2CC2)c2ncn([C@H]3C=C[C@@H](CO)C3)c2n1,z-score,[1]; [9],1.09 (inactive)
same,z-score,[1]; [10],-0.0348
same,remaining NAD,[4],10 nM (inactive)
C#C[C@]1(OC(C)=O)CC[C@H]2[C@@H]3CCC4=CC(=NO)CC[C@@H]4[C@H]3CC[C@@]21CC,z-score,[1]; [9],0.995 (inactive)
same,z-score,[1]; [10],0.685
CO[C@H]1/C=C/O[C@@]2(C)Oc3c(C)c(O)c4c(O)c(c(/C=N/N5CCN(C6CCCC6)CC5)c(O)c4c3C2=O)NC(=O)/C(C)=C\C=C\[C@H](C)[C@H](O)[C@@H](C)[C@@H](O)[C@@H](C)[C@H](OC(C)=O)[C@@H]1C,z-score,[1]; [9],0.699 (inactive)
same,z-score,[1]; [10],0.251
N#CC(=C(\N)Sc1ccccc1N)/C(C#N)=C(/N)Sc1ccccc1N,period change,[8],-0.02 h (inactive)
same,inhibition,[6],-1% (inactive)
same,fluorescence ratio (interference),[7],1 (inactive)
same,outcome,[2],inactive
same,z-score,[3],-1.33 (inactive)
C[N+]1(C)[C@@H]2CC(OC(=O)C(CO)c3ccccc3)C[C@H]1[C@@H]1O[C@@H]12 (some centres not stated),z-score,[1]; [9],-0.282 (inactive)
same,z-score,[1]; [10],0.781
CN1[C@@H]2CC[C@@H]1CC(OC(=O)C(CO)c1ccccc1)C2 (some centres not stated),z-score,[1]; [9],0.0633 (inactive)
same,z-score,[1]; [10],-0.0663
COC(=O)CCN1CC(OCc2cccc(OC)c2)CN(C(=O)CCc2cccs2)CC1=O (configuration not stated),z-score,[1]; [9],-0.467 (inactive)
same,z-score,[1]; [10],-0.256
same,z-score,[3],0.52 (inactive)
Cc1ccc(Cl)cc1NC(=O)N[C@H]1C[C@H]2C(=O)N[C@H](C(C)C)C(=O)N2C1,z-score,[1]; [9],-0.17 (inactive)
same,z-score,[1]; [10],0.0408
same,z-score,[3],-0.745 (inactive)
Cc1onc(-c2ccccc2)c1C(=O)N1CC(=O)N(Cc2ccccc2)CC(OCC2CC2)C1 (configuration not stated),z-score,[1]; [9],0.442 (inactive)
same,z-score,[1]; [10],-0.273
same,z-score,[3],-1.6 (inactive)
